Results from PubChem BioAssay AID1159580 (chemical genetic matrix, 2015).
Where “and” joins values, the source holds several entries; their conditions need not be identical. Identical values can stand only once. Among all 5,500 compounds or so, about 2,000 (36%) were called active. Another 18% or so got no clear call; they are omitted. No stated cut-off is given here; in the data, active means normalized growth mostly below about 0.91 (no sharp cut-off); inconclusive means no clear call, values can overlap the other calls; inactive means mostly above about 0.92. This is one part of the list.

Assay: chemical genetic growth profiling, strain panel (AID 1159580);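 further: tested at 20 µM; growth read once vehicle control cultures reached saturation at 30 °C; 1 = growth at the plate median or of vehicle wells; lower values mean less growth of the strain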
Conditions: S. cerevisiae deletion strains, growth OD

Measured: normalized growth

O=C1C[C@@H](c2ccc(O)cc2)Oc2cc(O)cc(O)c21
inactive: locus YAL013W, strain DEP1, hits give low values 1.02 | locus YAL021C, strain ccr4, hits give low values 0.987 | locus YAL026C, strain drs2, hits give low values 0.969 | locus YAL030W, strain snc1, hits give low values 0.953 | locus YBL061C, strain skt5, hits give low values 0.974 | locus YBR009C, strain hhf1, hits give low values 0.959 | locus YBR021W, strain FUR4, hits give low values 0.995 | locus YBR023C, strain chs3, hits give low values 0.955 | locus YBR171W, strain sec66, hits give low values 0.989 | locus YBR229C, strain ROT2, hits give low values 1.02 | locus YBR231C, strain swc5, hits give low values 0.972 | locus YBR279W, strain paf1, hits give low values 0.97 | locus YCL011C, strain gbp2, hits give low values 0.952 | locus YCL016C, strain dcc1, hits give low values 0.969 | locus YCL029C, strain bik1, hits give low values 1.03 | locus YCL061C, strain MRC1, hits give low values 0.979 | locus YCL069W, strain vba3, hits give low values 0.966 | locus YCR088W, strain abp1, hits give low values 0.955 | locus YDL005C, strain med2, hits give low values 0.978 | locus YDL035C, strain GPR1, hits give low values 1.01 | locus YDL040C, strain nat1, hits give low values 0.976 | locus YDL074C, strain BRE1, hits give low values 1.01 | locus YDL101C, strain DUN1, hits give low values 1.01 | locus YDL134C, strain PPH21, hits give low values 1.01 | locus YDL185W, strain tfp1, hits give low values 1.01 | locus YDL192W, strain arf1, hits give low values 1.01 | locus YDR001C, strain nth1, hits give low values 0.964 | locus YDR069C, strain doa4, hits give low values 0.944 | locus YDR101C, strain arx1, hits give low values 1.01 | locus YDR137W, strain rgp1, hits give low values 0.955 | locus YDR150W, strain NUM1, hits give low values 1.01 | locus YDR159W, strain sac3, hits give low values 0.942 | locus YDR162C, strain NBP2, hits give low values 1.01 | locus YDR195W, strain ref2 0.931 | locus YDR297W, strain sur2, hits give low values 0.97 | locus YDR318W, strain mcm21, hits give low values 1.01 | locus YDR334W, strain swr1, hits give low values 0.962 | locus YDR335W, strain msn5, hits give low values 0.979 | locus YDR388W, hits give low values 1.01 | locus YDR392W, strain spt3, hits give low values 0.862 | locus YDR502C, strain sam2, hits give low values 1.01 | locus YEL003W, strain gim4, hits give low values 0.977 | locus YEL037C, strain rad23, hits give low values 0.968 | locus YEL061C, strain CIN8 (second series), hits give low values 0.949 | locus YEL061C, strain CIN8, hits give low values 1.01 | locus YER015W, strain faa2, hits give low values 0.982 | locus YER016W, strain bim1, hits give low values 0.971 | locus YER110C, hits give low values 1.02 | locus YER111C, strain swi4, hits give low values 0.958 | locus YER155C, strain BEM2 (second series), hits give low values 0.875 | locus YER155C, strain BEM2, hits give low values 1.01 | locus YER167W, strain BCK2, hits give low values 1.01 | locus YFR010W, strain ubp6, hits give low values 0.924 | locus YGL078C, strain dbp3, hits give low values 1.02 | locus YGL086W, strain mad1, hits give low values 1.01 | locus YGL167C, strain pmr1, hits give low values 0.949 | locus YGL173C, strain kem1, hits give low values 0.969 | locus YGL227W, strain vid30, hits give low values 0.948 | locus YGL240W, strain doc1, hits give low values 0.944 | locus YGL248W, strain PDE1, hits give low values 1.01 | locus YGL253W, strain hxk2, hits give low values 0.983 | locus YGR078C, strain PAC10, hits give low values 1.01 | locus YGR135W, strain pre9, hits give low values 1 | locus YGR229C, strain SMI1, hits give low values 1.01 | locus YGR252W, strain gcn5, hits give low values 0.988 | locus YHR013C, strain ard1, hits give low values 0.933 | locus YHR027C, strain rpn1, hits give low values 0.971 | locus YHR030C, strain SLT2, hits give low values 1.01 and 0.975 | locus YHR079C, strain IRE1 (second series), hits give low values 1.01 | locus YHR079C, strain IRE1, hits give low values 0.977 | locus YHR094C, strain hxt1, hits give low values 1 | locus YHR129C, strain ARP1, hits give low values 1.01 | locus YHR142W, strain chs7, hits give low values 0.942 | locus YHR200W, strain rpn10, hits give low values 1.01 | locus YIL066C, strain RNR3, hits give low values 1.02 | locus YIL073C, strain SPO22, hits give low values 1.05 | locus YIL125W, strain kgd1, hits give low values 1.01 | locus YIR030C, strain dcg1, hits give low values 1.02 | locus YJL092W, strain hpr5, hits give low values 0.977 | locus YJL095W, strain BCK1 (second series), hits give low values 0.976 | locus YJL095W, strain BCK1, hits give low values 0.997 and 0.98 | locus YJL115W, strain asf1, hits give low values 0.964 | locus YJL129C, strain trk1, hits give low values 0.947 | locus YJL134W, strain LCB3, hits give low values 1.01 | locus YJL154C, strain vps35, hits give low values 0.967 | locus YJL164C, strain tpk1, hits give low values 0.97 | locus YJL166W, strain qcr8, hits give low values 0.968 | locus YJL168C, strain set2, hits give low values 1.02 | locus YJL187C, strain SWE1 (second series), hits give low values 1.02 | locus YJL187C, strain SWE1, hits give low values 0.965 | locus YJR043C, strain POL32, hits give low values 1.01 | locus YJR066W, strain TOR1, hits give low values 0.935
